# In paper PMC7862700, “An all-to-all approach to the identification of sequence-specific readers for epigenetic DNA modifications on cytosine”:
# Legend:
# Test in all cases: DAPPL (digital affinity profiling via proximity ligation, sequencing); 10 mM Tris-HCl pH 7.5, 50 mM NaCl, 1 mM DTT, 4% glycerol, room temperature, 30 min; GST-TFs on glutathione beads, 16-mer random dsDNA library, 0.1% formaldehyde crosslink after washing; high values mean tight binding
# FEV = molecular target: T1, FEV (Homo sapiens, UniProt Q99581 1-238); conditions: protein: recombinant; tags: N-terminal GST; dsDNA, one strand shown
# T1 sequence: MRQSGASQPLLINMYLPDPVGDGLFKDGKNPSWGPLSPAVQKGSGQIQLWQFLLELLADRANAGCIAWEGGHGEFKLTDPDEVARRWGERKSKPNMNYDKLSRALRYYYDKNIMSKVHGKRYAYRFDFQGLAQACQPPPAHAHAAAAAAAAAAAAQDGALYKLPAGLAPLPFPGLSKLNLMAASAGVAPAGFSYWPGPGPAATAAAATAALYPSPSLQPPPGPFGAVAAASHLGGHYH
# In short: (§1)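 Binding signal is each hexamer's read frequency for a factor divided by its frequency in the tag-only sample. The factors were GST-fused human transcription factors from yeast, captured on glutathione beads, DNA-barcoded and pooled with that sample. Pools were incubated with 200 nmole of a random double-stranded 16-mer DNA library in Tris/NaCl/DTT/glycerol buffer at room temperature for 30 min, then washed, crosslinked with 0.1% formaldehyde, proximity-ligated with BsaI/T4 ligase (1 h, 37 °C), PCR-amplified and sequenced on an Illumina NextSeq500.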
# ETV5 = ETV5 (Homo sapiens, UniProt P41161 1-510); conditions: protein: recombinant; tags: N-terminal GST; dsDNA, one strand shown
# In short: as §1
# HSF1 = HSF1 (Homo sapiens, UniProt Q00613 1-529); conditions: protein: recombinant; tags: N-terminal GST; chain copies: 3; dsDNA, one strand shown
# In short: as §1
# SPIC = molecular target: T2, SPIC (Homo sapiens, UniProt Q8N5J4 1-248); conditions: protein: recombinant; tags: N-terminal GST; dsDNA, one strand shown
# T2 sequence: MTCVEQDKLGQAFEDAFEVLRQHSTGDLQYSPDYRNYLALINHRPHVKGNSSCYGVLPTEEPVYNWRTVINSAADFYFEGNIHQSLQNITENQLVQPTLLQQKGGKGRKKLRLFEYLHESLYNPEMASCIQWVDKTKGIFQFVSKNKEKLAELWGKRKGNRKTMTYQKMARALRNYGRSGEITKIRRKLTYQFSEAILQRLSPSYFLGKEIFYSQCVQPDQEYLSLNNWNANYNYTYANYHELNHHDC
# In short: as §1
# ELF4 = ELF4 (Homo sapiens, UniProt Q99607 1-663); conditions: protein: recombinant; tags: N-terminal GST; dsDNA, one strand shown
# In short: as §1
# ELK4 = molecular target: T3, ELK4 (Homo sapiens, UniProt P28324-2 1-405); conditions: protein: recombinant; tags: N-terminal GST; dsDNA, one strand shown
# T3 sequence: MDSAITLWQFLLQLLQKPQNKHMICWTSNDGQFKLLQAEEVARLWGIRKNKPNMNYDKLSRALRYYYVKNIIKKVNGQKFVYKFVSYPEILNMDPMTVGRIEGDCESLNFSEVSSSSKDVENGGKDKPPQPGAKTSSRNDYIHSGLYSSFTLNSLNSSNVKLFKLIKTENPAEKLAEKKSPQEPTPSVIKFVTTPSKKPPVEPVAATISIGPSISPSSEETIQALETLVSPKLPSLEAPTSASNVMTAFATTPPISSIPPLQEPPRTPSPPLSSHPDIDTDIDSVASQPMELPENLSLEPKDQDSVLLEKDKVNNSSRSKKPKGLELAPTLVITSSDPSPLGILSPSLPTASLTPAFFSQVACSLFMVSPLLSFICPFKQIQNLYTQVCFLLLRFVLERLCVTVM
# In short: as §1
# ETV2 = molecular target: T4, ETV2 (Homo sapiens, UniProt O00321 1-342); conditions: protein: recombinant; tags: N-terminal GST; dsDNA, one strand shown
# T4 sequence: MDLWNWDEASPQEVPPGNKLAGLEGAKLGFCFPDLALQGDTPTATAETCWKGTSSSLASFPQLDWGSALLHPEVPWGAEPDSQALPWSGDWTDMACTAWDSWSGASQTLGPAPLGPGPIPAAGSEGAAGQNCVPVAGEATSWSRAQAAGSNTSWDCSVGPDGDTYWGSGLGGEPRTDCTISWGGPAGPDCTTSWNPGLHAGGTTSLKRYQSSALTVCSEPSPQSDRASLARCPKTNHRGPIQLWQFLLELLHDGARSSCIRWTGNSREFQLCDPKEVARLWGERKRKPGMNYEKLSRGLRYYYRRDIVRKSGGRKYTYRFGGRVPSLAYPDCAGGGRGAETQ
# In short: as §1
# ELF3 = molecular target: T5, ELF3 (Homo sapiens, UniProt P78545 1-371); conditions: protein: recombinant; tags: N-terminal GST; dsDNA, one strand shown
# T5 sequence: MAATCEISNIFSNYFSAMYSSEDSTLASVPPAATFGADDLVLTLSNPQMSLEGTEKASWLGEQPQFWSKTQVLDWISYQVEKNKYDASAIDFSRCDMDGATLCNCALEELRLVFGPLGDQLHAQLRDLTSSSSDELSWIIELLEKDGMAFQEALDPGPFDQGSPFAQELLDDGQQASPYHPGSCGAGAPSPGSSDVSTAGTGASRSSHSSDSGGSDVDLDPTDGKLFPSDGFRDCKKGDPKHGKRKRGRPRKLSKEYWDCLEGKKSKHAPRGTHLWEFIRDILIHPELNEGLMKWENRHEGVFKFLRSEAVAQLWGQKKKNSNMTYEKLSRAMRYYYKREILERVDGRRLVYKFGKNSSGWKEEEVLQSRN
# In short: as §1
# CRX = CRX (Homo sapiens, UniProt O43186 1-299); conditions: protein: recombinant; tags: N-terminal GST; dsDNA, one strand shown
# In short: as §1
# ETV1 = ETV1 (Homo sapiens, UniProt P50549 1-477); conditions: protein: recombinant; tags: N-terminal GST; dsDNA, one strand shown
# In short: as §1
# ERF = molecular target: T6, ERF (Homo sapiens, UniProt P50548 1-548); conditions: protein: recombinant; tags: N-terminal GST; dsDNA, one strand shown
# T6 sequence: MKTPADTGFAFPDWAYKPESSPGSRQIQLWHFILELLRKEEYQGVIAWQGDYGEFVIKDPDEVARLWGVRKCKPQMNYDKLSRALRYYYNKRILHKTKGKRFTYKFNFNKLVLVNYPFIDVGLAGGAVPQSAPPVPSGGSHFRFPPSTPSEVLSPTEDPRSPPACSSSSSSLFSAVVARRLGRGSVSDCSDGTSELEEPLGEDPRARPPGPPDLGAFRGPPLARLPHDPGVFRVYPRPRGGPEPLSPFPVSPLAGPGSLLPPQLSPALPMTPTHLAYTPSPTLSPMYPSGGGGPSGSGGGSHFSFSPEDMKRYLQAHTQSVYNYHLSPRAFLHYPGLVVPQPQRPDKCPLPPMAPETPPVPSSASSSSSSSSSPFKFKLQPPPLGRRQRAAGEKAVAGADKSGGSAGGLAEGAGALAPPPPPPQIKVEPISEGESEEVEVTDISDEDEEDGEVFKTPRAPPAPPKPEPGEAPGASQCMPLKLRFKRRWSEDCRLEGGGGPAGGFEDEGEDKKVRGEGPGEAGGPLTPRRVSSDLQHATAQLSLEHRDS
# In short: as §1
# ETV3L = molecular target: T7, ETV3L (Homo sapiens, UniProt Q6ZN32 1-361); conditions: protein: recombinant; tags: N-terminal GST; dsDNA, one strand shown
# T7 sequence: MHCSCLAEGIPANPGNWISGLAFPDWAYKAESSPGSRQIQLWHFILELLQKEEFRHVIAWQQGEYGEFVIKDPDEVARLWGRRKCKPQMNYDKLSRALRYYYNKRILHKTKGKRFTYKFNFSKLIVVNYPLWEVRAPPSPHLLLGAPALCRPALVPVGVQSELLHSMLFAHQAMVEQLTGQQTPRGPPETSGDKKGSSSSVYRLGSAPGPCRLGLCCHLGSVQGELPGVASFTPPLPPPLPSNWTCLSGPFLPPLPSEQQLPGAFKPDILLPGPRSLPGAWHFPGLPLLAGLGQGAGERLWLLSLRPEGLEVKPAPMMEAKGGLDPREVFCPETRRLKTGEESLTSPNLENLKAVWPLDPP
# In short: as §1
# ETS2 = molecular target: T8, ETS2 (Homo sapiens, UniProt P15036 1-469); conditions: protein: recombinant; tags: N-terminal GST; dsDNA, one strand shown
# T8 sequence: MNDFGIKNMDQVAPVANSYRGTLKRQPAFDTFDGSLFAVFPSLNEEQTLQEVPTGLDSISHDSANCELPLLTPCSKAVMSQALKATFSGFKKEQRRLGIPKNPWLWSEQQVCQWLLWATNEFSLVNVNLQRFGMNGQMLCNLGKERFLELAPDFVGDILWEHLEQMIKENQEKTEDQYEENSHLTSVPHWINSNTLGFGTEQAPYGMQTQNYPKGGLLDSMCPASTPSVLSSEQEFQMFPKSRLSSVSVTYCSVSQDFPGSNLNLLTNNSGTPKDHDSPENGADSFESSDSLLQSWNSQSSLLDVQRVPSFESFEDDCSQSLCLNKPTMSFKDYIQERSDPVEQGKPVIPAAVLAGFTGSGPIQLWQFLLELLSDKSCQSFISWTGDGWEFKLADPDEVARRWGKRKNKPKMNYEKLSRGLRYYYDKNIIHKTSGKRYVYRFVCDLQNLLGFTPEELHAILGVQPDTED
# In short: as §1
# SPDEF = molecular target: T9, SPDEF (Homo sapiens, UniProt O95238 1-335); conditions: protein: recombinant; tags: N-terminal GST; dsDNA, one strand shown
# T9 sequence: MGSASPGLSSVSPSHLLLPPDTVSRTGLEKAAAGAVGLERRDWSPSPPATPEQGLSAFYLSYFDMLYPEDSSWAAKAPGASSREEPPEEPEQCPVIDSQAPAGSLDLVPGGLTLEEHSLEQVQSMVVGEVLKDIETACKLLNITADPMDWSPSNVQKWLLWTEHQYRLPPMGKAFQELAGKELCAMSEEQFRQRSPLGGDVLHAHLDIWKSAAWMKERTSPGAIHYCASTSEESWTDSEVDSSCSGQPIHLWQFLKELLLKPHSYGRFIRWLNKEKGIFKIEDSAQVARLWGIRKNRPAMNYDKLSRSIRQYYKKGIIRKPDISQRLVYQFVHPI
# In short: as §1
# ETV7 = molecular target: T10, ETV7 (Homo sapiens, UniProt Q9Y603 1-341); conditions: protein: recombinant; tags: N-terminal GST; dsDNA, one strand shown
# T10 sequence: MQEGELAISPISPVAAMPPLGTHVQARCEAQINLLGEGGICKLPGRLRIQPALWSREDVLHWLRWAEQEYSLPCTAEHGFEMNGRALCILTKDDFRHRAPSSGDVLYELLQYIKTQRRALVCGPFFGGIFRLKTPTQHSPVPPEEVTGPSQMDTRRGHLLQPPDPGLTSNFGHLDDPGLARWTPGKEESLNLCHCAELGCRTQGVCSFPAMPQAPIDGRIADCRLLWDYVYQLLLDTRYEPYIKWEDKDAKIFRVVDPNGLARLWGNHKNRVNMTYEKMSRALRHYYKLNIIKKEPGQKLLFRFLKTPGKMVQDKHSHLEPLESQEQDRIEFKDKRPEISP
# In short: as §1
# ELF5 = molecular target: T11, ELF5 (Homo sapiens, UniProt Q9UKW6-2 1-255); conditions: protein: recombinant; tags: N-terminal GST; dsDNA, one strand shown
# T11 sequence: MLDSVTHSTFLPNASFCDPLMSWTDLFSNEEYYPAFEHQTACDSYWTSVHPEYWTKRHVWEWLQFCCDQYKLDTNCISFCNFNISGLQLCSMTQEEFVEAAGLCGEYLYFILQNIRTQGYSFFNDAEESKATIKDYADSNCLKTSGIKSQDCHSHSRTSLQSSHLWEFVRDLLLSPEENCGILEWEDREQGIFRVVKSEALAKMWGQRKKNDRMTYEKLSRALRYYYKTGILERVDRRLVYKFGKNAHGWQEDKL
# In short: as §1
# ETV3 = molecular target: T12, ETV3 (Homo sapiens, UniProt P41162-2 1-143); conditions: protein: recombinant; tags: N-terminal GST; dsDNA, one strand shown
# T12 sequence: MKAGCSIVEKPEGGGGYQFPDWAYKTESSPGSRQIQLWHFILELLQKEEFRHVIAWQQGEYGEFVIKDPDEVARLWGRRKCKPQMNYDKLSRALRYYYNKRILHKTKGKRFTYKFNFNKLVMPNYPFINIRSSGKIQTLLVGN
# In short: as §1
# ETV6 = ETV6 (Homo sapiens, UniProt P41212 1-452); conditions: protein: recombinant; tags: N-terminal GST; dsDNA, one strand shown
# In short: as §1
# Sequence of CRX (O43186 whole entry): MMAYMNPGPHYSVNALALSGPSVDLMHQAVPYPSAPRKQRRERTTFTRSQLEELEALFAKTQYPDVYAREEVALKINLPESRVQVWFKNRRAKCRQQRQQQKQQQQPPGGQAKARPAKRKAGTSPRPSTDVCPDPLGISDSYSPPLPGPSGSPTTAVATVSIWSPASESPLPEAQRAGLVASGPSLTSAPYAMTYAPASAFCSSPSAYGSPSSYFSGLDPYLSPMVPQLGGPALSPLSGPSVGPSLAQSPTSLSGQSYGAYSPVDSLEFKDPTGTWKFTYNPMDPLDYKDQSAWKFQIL
# Sequence of ELF4 (Q99607 whole entry): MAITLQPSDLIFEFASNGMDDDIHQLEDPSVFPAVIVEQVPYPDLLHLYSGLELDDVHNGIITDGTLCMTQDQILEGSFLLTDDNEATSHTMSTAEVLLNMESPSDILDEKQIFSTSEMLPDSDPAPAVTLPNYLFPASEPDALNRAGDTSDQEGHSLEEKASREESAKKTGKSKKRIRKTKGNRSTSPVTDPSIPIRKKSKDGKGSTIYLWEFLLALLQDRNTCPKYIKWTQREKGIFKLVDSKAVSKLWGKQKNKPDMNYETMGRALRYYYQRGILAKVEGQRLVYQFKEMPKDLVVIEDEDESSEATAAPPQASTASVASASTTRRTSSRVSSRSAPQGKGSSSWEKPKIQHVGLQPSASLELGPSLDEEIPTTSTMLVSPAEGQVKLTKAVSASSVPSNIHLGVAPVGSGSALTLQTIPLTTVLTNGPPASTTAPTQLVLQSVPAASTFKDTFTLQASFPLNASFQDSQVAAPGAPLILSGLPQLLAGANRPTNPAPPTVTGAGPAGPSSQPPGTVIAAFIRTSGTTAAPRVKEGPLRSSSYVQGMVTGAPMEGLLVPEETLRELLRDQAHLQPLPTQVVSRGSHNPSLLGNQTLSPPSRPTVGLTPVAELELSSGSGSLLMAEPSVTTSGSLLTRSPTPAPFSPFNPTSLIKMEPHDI
# Sequence of ETV1 (P50549 whole entry): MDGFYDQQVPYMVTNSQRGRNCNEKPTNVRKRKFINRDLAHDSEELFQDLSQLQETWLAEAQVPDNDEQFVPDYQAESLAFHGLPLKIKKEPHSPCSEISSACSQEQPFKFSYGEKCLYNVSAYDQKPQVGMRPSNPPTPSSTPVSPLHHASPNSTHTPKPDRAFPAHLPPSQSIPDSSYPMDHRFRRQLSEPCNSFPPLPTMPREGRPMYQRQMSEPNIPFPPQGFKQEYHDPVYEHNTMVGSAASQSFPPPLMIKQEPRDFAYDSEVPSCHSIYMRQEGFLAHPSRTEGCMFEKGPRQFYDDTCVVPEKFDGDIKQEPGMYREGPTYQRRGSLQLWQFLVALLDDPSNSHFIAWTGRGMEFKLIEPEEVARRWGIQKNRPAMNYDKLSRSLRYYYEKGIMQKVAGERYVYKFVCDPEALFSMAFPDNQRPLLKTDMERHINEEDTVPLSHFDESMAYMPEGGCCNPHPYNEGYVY
# Sequence of ETV6 (P41212 whole entry): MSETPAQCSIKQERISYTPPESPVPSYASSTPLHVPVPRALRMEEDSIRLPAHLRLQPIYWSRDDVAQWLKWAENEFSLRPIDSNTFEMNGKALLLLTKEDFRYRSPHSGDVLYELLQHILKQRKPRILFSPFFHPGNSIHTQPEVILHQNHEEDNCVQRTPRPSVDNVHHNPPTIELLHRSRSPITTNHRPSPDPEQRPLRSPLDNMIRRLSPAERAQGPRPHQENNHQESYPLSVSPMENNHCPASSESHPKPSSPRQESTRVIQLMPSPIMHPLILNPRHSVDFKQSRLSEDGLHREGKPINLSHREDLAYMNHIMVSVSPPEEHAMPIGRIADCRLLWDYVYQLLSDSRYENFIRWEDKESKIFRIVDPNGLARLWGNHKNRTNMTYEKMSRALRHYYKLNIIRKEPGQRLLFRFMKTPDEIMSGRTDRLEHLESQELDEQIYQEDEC
# Sequence of HSF1 (Q00613 whole entry): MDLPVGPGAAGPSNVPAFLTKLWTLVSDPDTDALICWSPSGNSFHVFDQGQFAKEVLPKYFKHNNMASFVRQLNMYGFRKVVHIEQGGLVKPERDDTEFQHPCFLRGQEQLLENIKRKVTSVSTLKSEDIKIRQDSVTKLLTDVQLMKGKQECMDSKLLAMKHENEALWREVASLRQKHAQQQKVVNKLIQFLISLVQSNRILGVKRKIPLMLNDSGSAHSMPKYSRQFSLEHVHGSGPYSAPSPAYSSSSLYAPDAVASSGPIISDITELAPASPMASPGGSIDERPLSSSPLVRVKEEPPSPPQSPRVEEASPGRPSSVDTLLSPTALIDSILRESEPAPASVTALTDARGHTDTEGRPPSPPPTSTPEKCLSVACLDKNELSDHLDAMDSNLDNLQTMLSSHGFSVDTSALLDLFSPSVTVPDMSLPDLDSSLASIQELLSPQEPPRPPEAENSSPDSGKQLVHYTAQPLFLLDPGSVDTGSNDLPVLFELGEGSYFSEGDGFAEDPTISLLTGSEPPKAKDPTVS
# Sequence of ETV5 (P41161 whole entry): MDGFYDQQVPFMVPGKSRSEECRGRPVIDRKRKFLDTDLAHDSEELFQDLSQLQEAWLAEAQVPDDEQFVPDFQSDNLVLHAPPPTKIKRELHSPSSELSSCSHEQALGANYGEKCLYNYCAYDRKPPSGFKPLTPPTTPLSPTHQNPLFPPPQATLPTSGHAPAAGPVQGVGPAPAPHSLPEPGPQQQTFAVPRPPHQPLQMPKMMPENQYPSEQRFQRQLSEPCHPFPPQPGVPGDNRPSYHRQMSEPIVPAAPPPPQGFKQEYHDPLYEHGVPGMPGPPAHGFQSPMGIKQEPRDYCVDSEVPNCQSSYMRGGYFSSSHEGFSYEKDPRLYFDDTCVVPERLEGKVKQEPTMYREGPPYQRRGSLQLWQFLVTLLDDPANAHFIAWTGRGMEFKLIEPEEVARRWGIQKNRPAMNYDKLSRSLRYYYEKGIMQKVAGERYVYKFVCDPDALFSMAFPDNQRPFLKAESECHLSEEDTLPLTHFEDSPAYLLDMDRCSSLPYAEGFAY
sequence,measurement,setting,value
CCTTGG,binding signal,FEV,"1.17 fold enrichment (6-mer frequency, TF over GST control)"
same,binding signal,ETV5,"1.21 fold enrichment (6-mer frequency, TF over GST control)"
same,binding signal,HSF1,"1.1 fold enrichment (6-mer frequency, TF over GST control)"
same,binding signal,SPIC,"1.23 fold enrichment (6-mer frequency, TF over GST control)"
same,binding signal,ELF4,"1.27 fold enrichment (6-mer frequency, TF over GST control)"
same,binding signal,ELK4,"1.37 fold enrichment (6-mer frequency, TF over GST control)"
same,binding signal,ETV2,"1.28 fold enrichment (6-mer frequency, TF over GST control)"
same,binding signal,ELF3,"1.22 fold enrichment (6-mer frequency, TF over GST control)"
same,binding signal,CRX,"1.09 fold enrichment (6-mer frequency, TF over GST control)"
same,binding signal,ETV1,"1.35 fold enrichment (6-mer frequency, TF over GST control)"
same,binding signal,ERF,"1.23 fold enrichment (6-mer frequency, TF over GST control)"
same,binding signal,ETV3L,"1.3 fold enrichment (6-mer frequency, TF over GST control)"
same,binding signal,ETS2,"1.25 fold enrichment (6-mer frequency, TF over GST control)"
same,binding signal,SPDEF,"1.25 fold enrichment (6-mer frequency, TF over GST control)"
same,binding signal,ETV7,"1.22 fold enrichment (6-mer frequency, TF over GST control)"
same,binding signal,ELF5,"1.26 fold enrichment (6-mer frequency, TF over GST control)"
same,binding signal,ETV3,"1.12 fold enrichment (6-mer frequency, TF over GST control)"
same,binding signal,ETV6,"1.24 fold enrichment (6-mer frequency, TF over GST control)"
